Results reported in the supplement of paper PMC10849652.
Targets with a hit are over-represented here; the source holds about 7,900 in all. About 0.6% of all pairs of compound and target were hits. Values without a mark were called inactive.

How the values were obtained:
Assay in all cases: log2 fold change, soluble protein after heating vs DMSO (PISA); higher = thermal stabilisation; K562 cells, 10 uM, 30 min; active = over 0.2 and 3.5 SD of the protein, either way, in both replicates (recomputed)
[1] = compound: CC1=C(C=C(C=C1)NC(=O)C2=CC(=CC=C2)C(C)(C)C#N)NC3=CC4=C(C=C3)N=CN(C4=O)C
In short: (§1)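 K562 cells at 2×10^6 cells/mL were exposed to 10 μM compound for 30 min, then aliquots were heated for 3 min across 48°C-58°C, pooled, and extracted in PBS containing 0.5% NP-40 at 4°C. The supernatant after 21,000xg for 90 min was taken as soluble protein and measured by TMTpro 16plex LC-MS/MS with channel sums equalised. Thermal stability is reported relative to control samples, with values from duplicates. Fold changes are given on a log2 scale.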

[2] = compound: CC1=C(C=C(C=C1)NC(=O)C2=CC(=CC=C2)N(C)C)NC(=O)C3=CC=C(C=C3)O
In short: as §1

[3] = compound: CC1=CC=C(C=C1)SC2=C3C=C(SC3=CN=C2)C(=O)N
In short: as §1

[4] = compound: CC1=NC(=CC=C1)C2=C(N=C(N2)C(C)(C)C)C3=CC4=NC=CN=C4C=C3
In short: as §1

Nexturastat A = compound: CCCCN(Cc1ccc(C(=O)NO)cc1)C(=O)Nc1ccccc1 [Nexturastat A]
In short: as §1

vemurafenib = compound: CCCS(=O)(=O)Nc1ccc(F)c(C(=O)c2c[nH]c3ncc(-c4ccc(Cl)cc4)cc23)c1F [vemurafenib]
In short: as §1

[5] = compound: CCCS(=O)(=O)Nc1ccc(F)c(C(=O)c2c[nH]c3ncc(Cl)cc23)c1F
In short: as §1

[6] = compound: CCCc1cc(C)[nH]c(=O)c1CNC(=O)c1cc(-c2ccnc(N3CCN(C)CC3)c2)cc2c1cnn2C(C)C
In short: as §1

givinostat = compound: CCN(CC)Cc1ccc2cc(COC(=O)Nc3ccc(C(=O)NO)cc3)ccc2c1 [givinostat]
In short: as §1

barasertib = compound: CCN(CCCOc1ccc2c(Nc3cc(CC(=O)Nc4cccc(F)c4)[nH]n3)ncnc2c1)CCOP(=O)(O)O [barasertib]
In short: as §1

[7] = compound: CC[C@@H]1C(=O)N(C)c2cnc(Nc3ccc(C(=O)NC4CCN(C)CC4)cc3OC)nc2N1C1CCCC1
In short: as §1

volasertib = compound: CC[C@@H]1C(=O)N(C)c2cnc(Nc3ccc(C(=O)N[C@H]4CC[C@H](N5CCN(CC6CC6)CC5)CC4)cc3OC)nc2N1C(C)C [volasertib]
In short: as §1

[8] = compound: CC[C@H](C)N1C=C(C2=C(C=C(C=C21)C3=CN=C(C=C3)N4CCNCC4)C(=O)NCC5=C(C=C(NC5=O)C)C)C
In short: as §1

epoxomicin = compound: CC[C@H](C)[C@@H](C(=O)N[C@@H]([C@@H](C)O)C(=O)N[C@@H](CC(C)C)C(=O)[C@]1(CO1)C)NC(=O)[C@H]([C@@H](C)CC)N(C)C(=O)C [epoxomicin]
In short: as §1

[9] = compound: CCn1c(C(=O)N(C2CC2)C2CC2)cc2c3c(ncn3C)c(Nc3cc(C)n(C)n3)nc21
In short: as §1

[10] = compound: CCn1cc(-c2ccnc3[nH]c(-c4cccc(CN(C)C)c4)cc23)c(-c2ccc(NC(=O)N(C)C)cc2)n1
In short: as §1

[11] = compound: CN(C)CC(=O)Nc1ccc2[nH]c(=O)c3ccccc3c2c1
In short: as §1

rosiglitazone = compound: CN(CCOC1=CC=C(C=C1)C[C@H]2C(=O)NC(=O)S2)C3=CC=CC=N3 (racemic) [rosiglitazone]
In short: as §1

[12] = compound: CN1C2=C(C3=C1C(=O)N(N=C3)CC4=CC(=CC=C4)N)SC(=C2)S(=O)C
In short: as §1

[13] = compound: CN1CCC(CNc2ccc3ncc(-c4cccc(OC(F)(F)F)c4)n3n2)CC1
In short: as §1

Sequence of UniProt Q6N075 (Q6N075 whole entry, looked up): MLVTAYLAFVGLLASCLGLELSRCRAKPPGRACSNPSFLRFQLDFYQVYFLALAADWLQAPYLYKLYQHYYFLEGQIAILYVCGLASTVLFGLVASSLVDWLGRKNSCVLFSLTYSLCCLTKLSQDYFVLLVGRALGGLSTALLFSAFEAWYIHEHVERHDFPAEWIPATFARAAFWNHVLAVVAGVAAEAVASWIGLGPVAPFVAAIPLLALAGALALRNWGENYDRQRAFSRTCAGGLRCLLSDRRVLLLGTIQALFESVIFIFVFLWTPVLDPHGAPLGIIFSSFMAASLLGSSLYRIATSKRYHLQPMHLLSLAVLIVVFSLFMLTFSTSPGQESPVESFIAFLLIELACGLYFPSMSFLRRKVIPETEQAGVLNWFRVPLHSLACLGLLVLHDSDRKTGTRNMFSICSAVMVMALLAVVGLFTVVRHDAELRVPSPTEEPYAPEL
Sequence of UniProt Q8IW41 (Q8IW41 whole entry, looked up): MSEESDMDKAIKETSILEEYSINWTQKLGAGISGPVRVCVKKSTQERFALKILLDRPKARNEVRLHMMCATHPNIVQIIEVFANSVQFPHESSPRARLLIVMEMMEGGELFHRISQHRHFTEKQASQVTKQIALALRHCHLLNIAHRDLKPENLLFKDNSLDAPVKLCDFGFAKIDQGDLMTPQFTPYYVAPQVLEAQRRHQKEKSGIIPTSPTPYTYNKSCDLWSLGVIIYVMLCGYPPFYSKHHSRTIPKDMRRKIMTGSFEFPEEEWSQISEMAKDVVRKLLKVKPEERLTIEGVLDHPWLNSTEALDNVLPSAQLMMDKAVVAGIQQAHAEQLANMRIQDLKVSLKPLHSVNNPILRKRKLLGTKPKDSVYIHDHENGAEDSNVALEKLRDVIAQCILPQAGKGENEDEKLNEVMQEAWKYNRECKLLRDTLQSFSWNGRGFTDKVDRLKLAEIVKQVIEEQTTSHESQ
Sequence of UniProt Q96PC5 (Q96PC5 whole entry, looked up): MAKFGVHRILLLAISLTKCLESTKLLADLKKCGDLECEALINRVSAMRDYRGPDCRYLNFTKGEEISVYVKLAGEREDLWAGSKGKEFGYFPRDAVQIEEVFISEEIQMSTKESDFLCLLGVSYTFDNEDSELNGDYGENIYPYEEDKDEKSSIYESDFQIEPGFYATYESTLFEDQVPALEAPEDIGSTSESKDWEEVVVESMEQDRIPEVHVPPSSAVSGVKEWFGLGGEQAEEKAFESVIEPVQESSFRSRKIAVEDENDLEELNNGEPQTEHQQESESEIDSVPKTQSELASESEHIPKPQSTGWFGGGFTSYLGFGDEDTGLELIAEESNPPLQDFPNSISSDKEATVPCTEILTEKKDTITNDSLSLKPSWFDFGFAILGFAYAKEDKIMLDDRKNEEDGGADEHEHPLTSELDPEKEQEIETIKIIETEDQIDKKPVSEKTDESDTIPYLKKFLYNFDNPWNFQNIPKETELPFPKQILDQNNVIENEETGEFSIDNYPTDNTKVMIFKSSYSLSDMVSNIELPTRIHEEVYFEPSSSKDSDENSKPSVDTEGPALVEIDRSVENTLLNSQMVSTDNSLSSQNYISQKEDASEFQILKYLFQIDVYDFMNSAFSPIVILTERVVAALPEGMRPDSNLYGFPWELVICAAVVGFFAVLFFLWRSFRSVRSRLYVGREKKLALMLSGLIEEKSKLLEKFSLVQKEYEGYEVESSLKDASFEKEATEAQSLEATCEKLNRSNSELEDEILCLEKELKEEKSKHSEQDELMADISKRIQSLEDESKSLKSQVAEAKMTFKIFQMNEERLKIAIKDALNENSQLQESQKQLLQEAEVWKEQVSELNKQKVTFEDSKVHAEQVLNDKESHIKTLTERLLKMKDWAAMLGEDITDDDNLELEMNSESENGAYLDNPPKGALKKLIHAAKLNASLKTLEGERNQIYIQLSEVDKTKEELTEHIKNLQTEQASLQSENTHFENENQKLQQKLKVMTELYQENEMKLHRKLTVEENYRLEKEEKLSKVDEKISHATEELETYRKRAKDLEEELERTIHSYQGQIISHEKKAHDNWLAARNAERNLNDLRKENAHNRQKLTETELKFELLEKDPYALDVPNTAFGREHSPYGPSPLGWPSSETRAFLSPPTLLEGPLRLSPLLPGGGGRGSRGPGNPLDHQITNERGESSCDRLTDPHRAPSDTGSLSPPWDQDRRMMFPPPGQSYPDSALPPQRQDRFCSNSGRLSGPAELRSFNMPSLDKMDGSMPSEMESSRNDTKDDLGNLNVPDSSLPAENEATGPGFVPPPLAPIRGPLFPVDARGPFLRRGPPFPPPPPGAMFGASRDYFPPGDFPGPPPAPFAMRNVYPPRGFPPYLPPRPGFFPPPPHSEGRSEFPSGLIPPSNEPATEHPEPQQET
Sequence of UniProt Q86WA8 (Q86WA8 whole entry, looked up): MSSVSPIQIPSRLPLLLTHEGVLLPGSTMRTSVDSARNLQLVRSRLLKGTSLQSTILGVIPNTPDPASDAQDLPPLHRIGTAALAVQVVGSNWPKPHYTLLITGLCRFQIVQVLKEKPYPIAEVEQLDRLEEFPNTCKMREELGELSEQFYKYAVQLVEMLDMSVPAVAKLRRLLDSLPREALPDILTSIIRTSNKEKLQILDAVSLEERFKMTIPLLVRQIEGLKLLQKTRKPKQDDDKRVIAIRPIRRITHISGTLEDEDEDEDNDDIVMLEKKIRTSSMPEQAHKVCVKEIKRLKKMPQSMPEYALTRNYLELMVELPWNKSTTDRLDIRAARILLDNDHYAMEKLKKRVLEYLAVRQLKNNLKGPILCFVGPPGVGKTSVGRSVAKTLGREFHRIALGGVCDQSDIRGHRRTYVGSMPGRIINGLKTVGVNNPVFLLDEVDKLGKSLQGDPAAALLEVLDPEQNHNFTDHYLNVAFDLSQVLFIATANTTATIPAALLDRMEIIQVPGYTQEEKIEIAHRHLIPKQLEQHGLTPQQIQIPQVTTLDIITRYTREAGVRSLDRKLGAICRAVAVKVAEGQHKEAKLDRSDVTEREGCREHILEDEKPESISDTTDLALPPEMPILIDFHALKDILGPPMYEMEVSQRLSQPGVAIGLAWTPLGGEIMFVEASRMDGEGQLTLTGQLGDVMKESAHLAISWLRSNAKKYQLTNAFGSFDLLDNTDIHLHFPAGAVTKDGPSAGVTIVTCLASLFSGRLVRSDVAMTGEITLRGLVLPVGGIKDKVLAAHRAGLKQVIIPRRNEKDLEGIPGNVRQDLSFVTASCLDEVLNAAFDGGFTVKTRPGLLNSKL
Sequence of UniProt O43318 (O43318 whole entry, looked up): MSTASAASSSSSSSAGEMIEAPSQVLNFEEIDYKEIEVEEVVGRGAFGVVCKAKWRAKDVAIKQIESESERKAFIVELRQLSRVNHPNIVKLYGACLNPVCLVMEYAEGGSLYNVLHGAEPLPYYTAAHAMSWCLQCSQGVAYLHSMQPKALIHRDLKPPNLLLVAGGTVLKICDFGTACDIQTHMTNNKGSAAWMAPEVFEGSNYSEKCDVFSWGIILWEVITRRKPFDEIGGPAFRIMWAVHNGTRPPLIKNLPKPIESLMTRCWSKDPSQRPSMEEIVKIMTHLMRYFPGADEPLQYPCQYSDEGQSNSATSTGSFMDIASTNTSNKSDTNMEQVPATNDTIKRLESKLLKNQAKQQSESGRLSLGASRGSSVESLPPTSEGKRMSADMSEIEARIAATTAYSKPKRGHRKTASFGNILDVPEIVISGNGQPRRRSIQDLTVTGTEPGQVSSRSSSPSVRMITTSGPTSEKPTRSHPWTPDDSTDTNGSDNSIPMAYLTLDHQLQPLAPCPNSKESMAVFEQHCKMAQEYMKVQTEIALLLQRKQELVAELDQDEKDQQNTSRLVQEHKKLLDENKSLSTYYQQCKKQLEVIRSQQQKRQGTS
Sequence of UniProt Q68DH5 (Q68DH5 whole entry, looked up): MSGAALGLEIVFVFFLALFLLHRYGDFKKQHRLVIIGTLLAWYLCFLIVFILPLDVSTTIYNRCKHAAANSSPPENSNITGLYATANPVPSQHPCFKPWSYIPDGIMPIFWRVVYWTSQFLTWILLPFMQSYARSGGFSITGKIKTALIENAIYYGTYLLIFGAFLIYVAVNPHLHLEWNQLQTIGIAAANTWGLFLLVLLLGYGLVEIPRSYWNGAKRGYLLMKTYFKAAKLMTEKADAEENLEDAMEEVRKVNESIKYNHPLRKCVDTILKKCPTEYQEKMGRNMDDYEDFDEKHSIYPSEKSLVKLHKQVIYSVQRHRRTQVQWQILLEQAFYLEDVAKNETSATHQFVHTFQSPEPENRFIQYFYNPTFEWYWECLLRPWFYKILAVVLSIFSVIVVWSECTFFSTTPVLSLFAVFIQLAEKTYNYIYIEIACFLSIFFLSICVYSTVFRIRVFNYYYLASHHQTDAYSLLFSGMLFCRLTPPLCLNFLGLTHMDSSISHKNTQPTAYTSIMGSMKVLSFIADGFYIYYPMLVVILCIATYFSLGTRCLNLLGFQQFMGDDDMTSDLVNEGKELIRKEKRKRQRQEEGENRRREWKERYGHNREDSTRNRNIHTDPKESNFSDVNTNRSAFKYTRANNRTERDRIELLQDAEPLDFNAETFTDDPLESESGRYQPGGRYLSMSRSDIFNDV
Sequence of UniProt Q6P9B6 (Q6P9B6 whole entry, looked up): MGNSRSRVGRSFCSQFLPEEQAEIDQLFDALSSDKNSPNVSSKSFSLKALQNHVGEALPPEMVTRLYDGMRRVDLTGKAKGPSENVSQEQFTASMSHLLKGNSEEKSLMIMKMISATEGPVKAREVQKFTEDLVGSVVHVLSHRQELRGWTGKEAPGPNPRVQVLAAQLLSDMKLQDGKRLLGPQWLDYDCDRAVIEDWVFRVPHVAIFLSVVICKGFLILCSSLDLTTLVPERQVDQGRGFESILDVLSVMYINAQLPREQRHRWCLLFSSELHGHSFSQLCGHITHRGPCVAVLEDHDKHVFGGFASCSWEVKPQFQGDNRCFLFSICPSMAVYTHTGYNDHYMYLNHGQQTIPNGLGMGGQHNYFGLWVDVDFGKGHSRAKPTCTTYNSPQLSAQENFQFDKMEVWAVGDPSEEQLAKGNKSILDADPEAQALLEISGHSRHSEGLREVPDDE

Target | log2 fold change [1] | log2 fold change [2] | log2 fold change [3] | log2 fold change [4] | log2 fold change (Nexturastat A) | log2 fold change (vemurafenib) | log2 fold change [5] | log2 fold change [6] | log2 fold change (givinostat) | log2 fold change (barasertib) | log2 fold change [7] | log2 fold change (volasertib) | log2 fold change [8] | log2 fold change (epoxomicin) | log2 fold change [9] | log2 fold change [10] | log2 fold change [11] | log2 fold change (rosiglitazone) | log2 fold change [12] | log2 fold change [13]
MAP3K7 (UniProt O43318) | -0.008 | -0.039 | 0.041 | 0.019 | 0.027 | 0.042 | 0.074 | 0.008 | 0.093 | 0.079 | -0.015 | -0.369 (active) | -0.008 | 0.018 | 0.032 | 0.043 | 0.046 | 0.079 | 0.079 | -0.093
LONP2 (UniProt Q86WA8) | 0.173 | -0.119 | 0.08 | 0.009 | -0.083 | 0.128 | -0.137 | 0.013 | -0.05 | -0.056 | 0.141 | 0.16 | 0.063 | 0.336 | -0.032 | 0.034 | -0.106 | 0.05 | 0.054 | 0.17
LMBRD2 (UniProt Q68DH5) | -0.038 | 0.016 | 0.043 | 0 | 0.019 | -0.052 | -0.03 | 0.038 | 0.043 | 0.011 | -0.063 | -0.042 | -0.012 | 0.081 | -0.007 | -0.018 | 0.002 | -0.023 | -0.008 | -0.362 (active)
MIA2 (UniProt Q96PC5) | 0.009 | -0.012 | -0.002 | -0.016 | 0.015 | 0.003 | -0.062 | 0.128 | 0.003 | 0.021 | -0.039 | -0.29 (active) | 0.005 | 0.037 | -0.009 | 0.054 | 0.005 | 0.034 | 0.031 | 0.053
LEO1 (UniProt Q8WVC0) | -0.086 | -0.113 | 0 | -0.075 | 0.109 | -0.025 | 0.033 | 0.029 | 0.118 | 0.032 | -0.021 | -0.402 (active) | -0.013 | -0.001 | -0.007 | -0.051 | 0.121 | 0.006 | -0.033 | -0.048
MEAK7 (UniProt Q6P9B6) | 0.081 | 0.053 | -0.005 | 0.015 | -0.006 | 0.012 | 0.067 | -0.055 | 0.085 | 0.025 | -0.084 | -0.473 (active) | 0.039 | 0.067 | -0.025 | -0.03 | -0.046 | 0.103 | -0.033 | -0.097
MFSD5 isoform 2 (UniProt Q6N075) | 0.038 | 0.015 | -0.078 | 0.064 | -0.014 | 0.023 | -0.118 | -0.039 | -0.039 | 0.122 | 0.052 | 0.111 | -0.124 | 0.427 (active) | -0.012 | 0.028 | -0.092 | -0.032 | -0.056 | 0.14
MAPKAPK5 (UniProt Q8IW41) | 0.004 | -0.02 | -0.015 | 0.013 | 0.003 | 0.028 | 0.11 | 0.038 | 0.225 | -0.03 | 0.009 | -0.007 | -0.023 | 0.045 | -0.092 | -0.132 | -0.123 | -0.046 | -0.112 | -0.033
